B2AR ag: human beta-2 adrenergic receptor agonism by FAP | 340,000 compounds, 0.43% hits | Am2.2-beta2AR cells, FAP receptor internalization, flow cytometry | response, % (no concentration beside the values) | AID 504454;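 active = response above a set limit, near 3 SD of response in nonfluorescent compounds, cut at about 42% in these data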
Bfl-1 A1 inh: inhibitors of the anti-apoptotic protein A1, read as caspase activation | MEF A1-2A-BIM cells, Caspase-Glo 3/7 luminescence, 3 h; percent of clofoctol response, vehicle zero | caspase activation, % (no concentration beside the values) | 330,000 compounds, 0.066% hits | AID 2462;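 active = over half of replicate activation scores above 10%, or exactly half above 10 with the replicate mean above 10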
GRK2 inh: inhibitors of human GRK2 displacing RNA aptamer; P25098; 330,000 compounds, 0.59% hits; bead flow cytometry, FAM-aptamer displacement from GRK2; AID 488847; inhibition of aptamer binding, % at 10 µM;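 active = inhibition of aptamer binding above 40%, roughly 3 SD of noise, on plates passing a quality check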;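 also: median bead fluorescence of bound FAM aptamer so fluorescent compounds give negative values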
NTR1 ag: activates human neurotensin receptor 1. P30989. NTR1-U2OS beta-arrestin-GFP spot imaging, agonist mode. activation, % at 20 µM. 330,000 compounds, 0.17% hits;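 active = activation at or above 40% of the spot to cytoplasm intensity ratio, with at least 20 cells analyzed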
VLA-4 inh: inhibition in a human VLA-4 binding assay. inhibition, % (about 7 µM as worked out from the volumes in the protocol). 330,000 compounds, 0.2% hits. VLA-4 expressing cells, ligand binding flow cytometry; in the data active = inhibition above about 50%
Target sequence (P13612 whole entry, looked up): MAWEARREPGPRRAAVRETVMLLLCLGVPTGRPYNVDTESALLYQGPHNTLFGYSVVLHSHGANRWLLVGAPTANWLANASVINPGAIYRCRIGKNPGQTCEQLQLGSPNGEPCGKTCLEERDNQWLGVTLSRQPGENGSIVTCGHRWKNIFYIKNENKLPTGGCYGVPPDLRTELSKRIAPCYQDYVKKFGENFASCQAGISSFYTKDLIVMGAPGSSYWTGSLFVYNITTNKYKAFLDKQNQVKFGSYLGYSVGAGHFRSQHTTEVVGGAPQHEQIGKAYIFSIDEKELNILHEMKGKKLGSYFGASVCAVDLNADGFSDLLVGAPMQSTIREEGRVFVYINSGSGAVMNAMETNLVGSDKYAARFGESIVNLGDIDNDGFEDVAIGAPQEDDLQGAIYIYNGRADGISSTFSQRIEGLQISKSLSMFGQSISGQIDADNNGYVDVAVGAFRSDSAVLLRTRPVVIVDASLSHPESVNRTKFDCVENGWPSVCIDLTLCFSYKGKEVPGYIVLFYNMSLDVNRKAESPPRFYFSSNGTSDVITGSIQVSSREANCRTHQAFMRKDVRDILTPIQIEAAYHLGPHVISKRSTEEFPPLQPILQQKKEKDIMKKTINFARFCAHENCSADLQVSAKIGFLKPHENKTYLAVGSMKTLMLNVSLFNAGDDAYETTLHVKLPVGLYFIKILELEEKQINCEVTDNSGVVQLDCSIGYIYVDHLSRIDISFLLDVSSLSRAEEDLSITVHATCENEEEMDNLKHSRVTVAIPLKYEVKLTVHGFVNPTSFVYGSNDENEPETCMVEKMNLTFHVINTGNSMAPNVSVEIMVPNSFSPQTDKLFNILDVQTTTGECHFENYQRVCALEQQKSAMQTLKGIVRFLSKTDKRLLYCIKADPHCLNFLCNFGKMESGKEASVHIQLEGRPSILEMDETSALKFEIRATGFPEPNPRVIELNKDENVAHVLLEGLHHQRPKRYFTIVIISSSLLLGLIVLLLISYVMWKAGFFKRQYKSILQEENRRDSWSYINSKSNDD
VLA-4 mod pick: confirmation of allosteric modulators of human VLA-4 integrin; U937 cells, HUTS-21 LIBS mAb binding, flow cytometry; LDV ligand present at threefold Kd; shares compounds with VLA-4 inh; inhibition, % at 6.7 µM; 1,300 compounds, 2% hits; in the data active = inhibition above about 40%
Large screens that a line does not name were inactive (follow-up assays come after a bar, where shown). In the library only some 1.3% were active in any assay of this set; here they are far more common.

COc1ccc(C)cc1NC(=O)Nc1ccccc1	VLA-4 inh 50 | VLA-4 mod pick inactive
CCc1ccc(N2C(=O)CC(N3CCC(C(=O)OC)CC3)C2=O)cc1 (stereo unspecified)	none
Cn1cc(C(=O)N/N=C/C=C/c2ccccc2)ccc1=O	none | VLA-4 mod pick inactive
CCCCC(=O)Nc1nc2c(OC)cc([N+](=O)[O-])cc2s1	none
COc1ccc(S(=O)(=O)NCc2ccccc2Cl)cc1OC	VLA-4 inh 93.0 | VLA-4 mod pick inactive
O=C(Nc1ccncc1)Nc1ccccn1	none
Cc1cc2[nH]c(=O)c(=O)[nH]c2cc1S(=O)(=O)NCc1ccc(Cl)cc1	none
O=C(CN1CCC(NC(=O)C2CC2)CC1)Nc1cccc(F)c1	none
CCOc1ccc(C(=O)C(C)OC(=O)Cn2c(C)csc2=O)cc1 (stereo unspecified)	none
Cc1cccc(N2CCN(c3ccc4cc(S(=O)(=O)N5CCCCC5)ccc4n3)CC2)c1C	none
CCOc1cc(/C=C2\C(=N)N3N=C(S(C)(=O)=O)SC3=NC2=O)ccc1OCCOc1cccc(OC)c1	none | VLA-4 mod pick inactive
COc1ccc(NC(=O)CCS(=O)(=O)c2ccc3c(c2)NC(=O)C(C)S3)cc1OC (stereo unspecified)	none
CCN(C[C@H]1N[C@@](Cc2ccccc2)(C(=O)OC)[C@H]2C(=O)N(C)C(=O)[C@@H]12)C(=O)c1ccc(C)cc1	VLA-4 inh 51 (no result: Bfl-1 A1 inh) | VLA-4 mod pick inactive
O=C(O)c1ccc(OS(=O)(=O)c2ccc(Cl)s2)cc1	none (no result: Bfl-1 A1 inh, GRK2 inh, VLA-4 inh)
COc1ccc(N(CC(=O)Nc2cccc(OC)c2)S(=O)(=O)c2c(C)nn(C)c2C)cc1	none | VLA-4 mod pick inactive
Cc1ccc(NS(=O)(=O)c2ccc(-c3cnc(C4CC4)o3)cc2)c(C)c1	VLA-4 inh 55 | VLA-4 mod pick 47
O=C(O)c1c2c(nc3ccccc13)CCCCC2	none
O=[N+]([O-])c1ccc2nc(NN=Cc3ccc(O)cc3)sc2c1	none (no result: Bfl-1 A1 inh, GRK2 inh, NTR1 ag, VLA-4 inh)
CC(=O)NC(Cc1cccc(C)c1)C(=O)NC1CCN(S(=O)(=O)c2ccccc2)CC1 (stereo unspecified)	none
O=C(COC(=O)c1ccc[nH]c1=O)Nc1ccc(N2CCCCC2)cc1	none
COc1ccc(OC)c(N(CC(=O)Nc2cccnc2)S(=O)(=O)c2ccccc2)c1	VLA-4 inh 63 | VLA-4 mod pick inactive
O=C(c1cc(-c2ccc(Br)cc2)nc2ccccc12)N1CCN(c2ccccc2O)CC1	none | VLA-4 mod pick inactive
COc1ccc(Br)cc1S(=O)(=O)n1c([N+](=O)[O-])cnc1C	none | VLA-4 mod pick inactive
CCCCc1ccc(-n2c(Cc3cccs3)n[nH]c2=S)cc1	VLA-4 inh 55 | VLA-4 mod pick inactive
CN(C(=O)COC(=O)c1ccc2c(c1)OCO2)C1CCS(=O)(=O)C1 (stereo unspecified)	VLA-4 inh 93.0 | VLA-4 mod pick inactive
COc1ccc(S(=O)(=O)NC2CC(C)(C)NC(C)(C)C2)c2ccccc12	none
COc1ccccc1CCC(=O)N(C)CC(=O)Nc1ccc(F)cc1	none
Cc1cc(C)c(C)c(S(=O)(=O)N2C(=S)NC(=O)C2C(C)C)c1C (stereo unspecified)	none
Cn1c(=N)n(CC(O)c2cccc3ccccc23)c2ccccc21 (stereo unspecified)	VLA-4 inh 51 | VLA-4 mod pick inactive
COc1cccc(C2CC(=O)Nc3cc(OC)c(OC)c(OC)c32)c1OC (stereo unspecified)	none | VLA-4 mod pick inactive
COC(=O)c1ccncc1C(=O)Nc1ccc(OC)cc1	none
O=[N+]([O-])c1ccc(S(=O)(=O)Nc2nnc(C(F)(F)F)s2)cc1	none
COc1ccc(N(CC(=O)Nc2cc(Cl)ccc2OC)S(=O)(=O)c2c(C)[nH]c(=O)[nH]c2=O)cc1	none | VLA-4 mod pick inactive
Cc1ccccc1NC(=O)Cn1c(=O)oc2ccccc21	none
COc1ccc(NC(=O)CCN2C(=O)c3cccc([N+](=O)[O-])c3C2=O)cc1	VLA-4 inh 51 | VLA-4 mod pick inactive
CCS(=O)(=O)N1CCC(C(=O)NCc2ccc(OC)cc2OC)CC1	none
O=C(c1cc(-c2cccs2)nc2ccccc12)N1CCN(c2ccccc2)CC1	none
O=C(CSc1nnc(Cc2cc(=O)[nH]c(=O)[nH]2)n1-c1ccccc1)N1CCCCC1	none | VLA-4 mod pick inactive
CC1CN(C(=O)c2ccc(NS(=O)(=O)c3ccc(F)cc3)cc2)CC(C)O1 (stereo unspecified)	none
COc1cc(C(c2c(C(=O)O)[nH]c3ccccc23)c2c(C(=O)O)[nH]c3ccccc23)ccc1OCc1ccccc1	none
Cc1cc(C)nc(NC(=O)CSc2nc3ccccc3s2)n1	none
COc1ccc(OC)c(NC(=O)Nc2ccc3[nH]ccc3c2)c1	none
Cc1ccc(C(=O)N/N=c2\sc3ccccc3n2C)cc1	none | VLA-4 mod pick inactive
CN(C(=O)CSc1ncnc2sc3c(c12)CCCC3)C1CCS(=O)(=O)C1 (stereo unspecified)	none
Cc1nn(C)c(C)c1S(=O)(=O)N(CC(=O)NCc1ccco1)c1ccc(C(C)C)cc1	VLA-4 inh 64 (no result: B2AR ag) | VLA-4 mod pick inactive
NC1=CC(=O)c2cccc3cccc1c23	none (no result: B2AR ag)
CCOc1cccc(C2CC(=O)Nc3cc(OC)c(OC)cc32)c1 (stereo unspecified)	VLA-4 inh 51 | VLA-4 mod pick inactive
COP(=O)(c1ccc(N(C)C)cc1)C(O)c1ccccc1 (stereo unspecified)	none
CCOc1ccc(CN(CCO)CCO)cc1[N+](=O)[O-]	VLA-4 inh 90 | VLA-4 mod pick inactive
O=C(c1ccc(NS(=O)(=O)c2ccc(Cl)c(Cl)c2)cc1)N1CCOCC1	none (no result: Bfl-1 A1 inh, GRK2 inh, VLA-4 inh)
Cc1ccc(C(=O)N2CCC(C)CC2)cc1NC1=NC2CS(=O)(=O)CC2S1 (stereo unspecified)	VLA-4 inh 67 | VLA-4 mod pick inactive
COc1ccc(CCN(C)C2CCCN(C(=O)Cn3cnnn3)C2)cc1OC (stereo unspecified)	none
O=C(Nc1cccc(Cl)c1)OCc1cncs1	none | VLA-4 mod pick inactive
CCOc1ccccc1C1CC(=O)Nc2cc(OC)c(OC)c(OC)c21 (stereo unspecified)	none | VLA-4 mod pick inactive
CNc1nc(N(C)C)nc(N(C)C)n1	VLA-4 inh 59 | VLA-4 mod pick inactive
COc1ccc(N(C(=O)C(C)C)S(=O)(=O)c2ccc3c(c2)n(C)c(=O)n3C)cc1	none
O=C(NCc1cccnc1)c1ccc(-c2ccc(Cl)cc2)o1	none
Cc1c(C(=O)N2CCN(c3ccccc3)CC2)oc2c(F)cccc12	none
COc1ccccc1Nc1n[nH]c(=S)s1	none
O=C(NCCc1ccccc1)c1ccc(NC(=O)C2CCC2)cc1	none (no result: Bfl-1 A1 inh, GRK2 inh, NTR1 ag, VLA-4 inh)
O=C(CCc1nc2ccccc2c(=O)[nH]1)Nc1cc(Cl)ccc1N1CCCC1	none (no result: Bfl-1 A1 inh)

Bioassay records: PubChem, several laboratories
